High-throughput results from PubChem BioAssay.
HSP90 inh = HSP90 inhibitors, primary screen, cell lysate, luminescence | Heat shock protein HSP 90 (rabbit reticulocyte lysate; luciferase refolding) | Rabbit reticulocyte lysate, luciferase refolding luminescence, 3 h | inhibition, % at 5.6 µM | 290,000 compounds, 0.91% hits | AID 1789, 2009;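 active = inhibition above the screen-wide mean plus 3 SD, computed separately per campaign, cut at about 16% in these data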;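 also: inhibitors lower the luminescence because luciferase stays unfolded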
SENP8 block-1 = SENP8 protease inhibitors, primary screen, biochemical, luminescence; AID 2540, 2010; purified SENP8, Z-RLRGG-aminoluciferin cleavage; inhibition, % at 10 µM; Sentrin-specific protease 8 (Homo sapiens), Q96LD8; 330,000 compounds, 1.2% hits; in the data active = inhibition above about 50%
SENP6 inh = SENP6 protease inhibitors, primary screen, biochemical, luminescence, uHTS; Sentrin-specific protease 6 (Homo sapiens), Q9GZR1; Recombinant SENP6 catalytic domain, aminoluciferin luminescence; inhibition, % at 10 µM; 330,000 compounds, 1.8% hits; AID 2599, 2010;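 active = inhibition above about 50% at the single tested dose, limit read from the data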
LGR2 antag = inhibitors of bursicon-induced LGR2 CRE-luciferase signal, primary screen, cell-based, HEK293, CRE-luciferase reporter, bursicon stimulation | Drosophila bursicon receptor LGR2 (rickets) | bursicon-stimulated, 4 h | inhibition, % at 9.99 µM | 380,000 compounds, 0.35% hits | AID 720647, 2013;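 active = drop in luminescence signal, shown as inhibition above about 50% in the replicate tests, limit read from the data, passing the limit was not always enough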;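 also: agonist challenge used bursicon conditioned medium at about half maximal strength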
SENP7 block = SENP7 protease inhibitors, primary screen, biochemical, luminescence, uHTS; Sentrin-specific protease 7 (Homo sapiens), Q9BQF6; recombinant SENP7, Z-RLRGG-aminoluciferin luminescence, 40 min; inhibition, % at 5 µM; 330,000 compounds, 1.5% hits;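 active = inhibition above about 50% at the single test dose, limit read from the data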
Target sequence (Q9BQF6 706-1050 limits assumed): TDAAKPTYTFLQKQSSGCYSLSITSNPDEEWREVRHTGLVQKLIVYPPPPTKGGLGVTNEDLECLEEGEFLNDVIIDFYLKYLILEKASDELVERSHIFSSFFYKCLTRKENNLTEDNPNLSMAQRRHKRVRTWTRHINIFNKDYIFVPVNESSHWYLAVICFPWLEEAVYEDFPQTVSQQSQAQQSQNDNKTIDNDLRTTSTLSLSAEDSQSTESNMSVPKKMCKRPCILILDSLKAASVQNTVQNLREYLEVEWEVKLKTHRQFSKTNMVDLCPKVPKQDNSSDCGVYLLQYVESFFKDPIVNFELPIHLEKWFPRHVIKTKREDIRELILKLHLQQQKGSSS
SENP8 block-2 = human SENP8 protease inhibitors, primary screen, biochemical, fluorescence, Nedd8 protein substrate, uHTS | inhibition, % at 20 µM | recombinant SENP8 | 360,000 compounds, 0.64% hits | Sentrin-specific protease 8 (Homo sapiens), Q96LD8; in the data active = inhibition mostly above about 40%, no sharp cut-off; inactive = mostly below about 27%
SENP8 confirm = SENP8 protease inhibitors, retest, confirmation, biochemical, luminescence, single concentration | 6,200 compounds, 40% hits | inhibition, % at 12.5 µM | shares compounds with SENP7 block | Recombinant SENP8, Z-RLRGG-aminoluciferin luminescence, 60 min;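 active = mean inhibition across replicates above about 50%, limit read from the data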
SENP6 confirm = SENP6 protease inhibitors, confirmation, biochemical, luminescence, single concentration; shares compounds with SENP7 block; recombinant SENP6, Z-RLRGG-aminoluciferin luminescence; inhibition, % at 12.5 µM; 6,200 compounds, 58% hits
SENP7 conf = SENP7 protease inhibitors, retest, confirmation, biochemical, luminescence, single concentration | 6,200 compounds, 69% hits | inhibition, % at 12.5 µM | recombinant SENP7, Z-RLRGG-aminoluciferin luminescence, 40 min | shares compounds with SENP7 block
Casp3 select = caspase-3 protease inhibitors, confirmation, selectivity assay for SENP inhibitor project, biochemical, single concentration; 6,200 compounds, 60% hits; purified caspase-3, Z-DEVD-aminoluciferin luminescence, 60 min; AID 488918, 2010; inhibition, % at 12.5 µM; shares compounds with SENP7 block;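 active = mean inhibition above about 50%, limit read from the data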
Target sequence (P42574 28-227 limits assumed): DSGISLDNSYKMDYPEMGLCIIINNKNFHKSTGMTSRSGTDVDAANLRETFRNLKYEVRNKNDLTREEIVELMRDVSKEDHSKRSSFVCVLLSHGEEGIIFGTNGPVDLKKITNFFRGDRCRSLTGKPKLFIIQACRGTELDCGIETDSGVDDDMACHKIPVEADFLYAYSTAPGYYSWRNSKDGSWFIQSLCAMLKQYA
Luc interf = luminescence interference (SENP counter-screen); 6,200 compounds, 39% hits; shares compounds with SENP7 block; Pre-incubated SENP8/Z-RLRGG-aminoluciferin, luciferase luminescence interference; AID 488919; inhibition, % at 12.5 µM;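 active = mean inhibition above about 50% when retested at one dose, limit read from the data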
Large screens that a line does not name were inactive (follow-up assays come after a bar, where shown). Rows were chosen to be rich in hits. Some 2.3% of all compounds tested hit in one or more screens of this group.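 The calls were made as follows, unless noted: active = mean inhibition above about 50% in the one-dose retest (limit read from the data); inactive = the rest.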

O=C(c1cccc(OCc2ccccc2)c1)N1CCOCC1	none
c1ccc(-c2ccc3sccc3n2)cc1	SENP8 block-1 75, SENP6 inh 83, SENP7 block 85 (no result: HSP90 inh) | SENP8 confirm inactive | SENP6 confirm 78 | SENP7 conf 94 | Casp3 select 79 | Luc interf 57
CCOc1cccc(/C=C/c2ccc3cccc(O)c3n2)c1O	SENP8 block-1 55, SENP7 block 64 | SENP8 confirm inactive | SENP6 confirm 59 | SENP7 conf 85 | Luc interf inactive
O=C(O)c1cccc(NC(=S)NC(=O)c2cccc(OCc3ccccc3)c2)c1	SENP6 inh 56 | SENP8 confirm 71 | SENP6 confirm 61 | SENP7 conf 76 | Casp3 select inactive | Luc interf 63
O=C(Nc1c(-c2ccc3c(c2)OCO3)[nH][nH]c1=O)c1cnccn1	none (no result: HSP90 inh, SENP8 block-1, SENP6 inh, SENP7 block)
Clc1nnc(N/N=C/c2ccccc2)c2ccccc12	SENP8 block-1 74, SENP6 inh 94, SENP7 block 90 | SENP8 confirm inactive | SENP6 confirm inactive | SENP7 conf 65 | Casp3 select inactive | Luc interf inactive
Cc1ccc(CCC(=O)Nc2nccs2)o1	SENP7 block 92 | SENP8 confirm inactive | SENP6 confirm inactive | SENP7 conf inactive | Casp3 select inactive | Luc interf inactive
COc1ccc2c3c([nH]c2c1)[C@H](CO)N(S(=O)(=O)c1cn(C)cn1)CC31CCN(Cc2ccccc2)CC1	none (no result: HSP90 inh, SENP8 block-1, SENP6 inh, SENP7 block, SENP8 block-2)
Cc1cc(C)n(-c2ccc(C(=O)Oc3ccc4c(c3)OCO4)cc2)n1	SENP7 block 67.2 (no result: LGR2 antag) | SENP8 confirm 61.5 | SENP6 confirm 70.5 | SENP7 conf 91.1 | Casp3 select 67.3 | Luc interf 56.8
CC(C)n1nnc(-c2ccc(OCc3ccccc3F)cc2)n1	SENP8 block-1 90, SENP6 inh 90, SENP7 block 90 | SENP8 confirm inactive | SENP6 confirm 91 | SENP7 conf 100 | Casp3 select 82 | Luc interf 62
N/C(=N\OC(=O)C1CCCCC1)c1ccccn1	SENP6 inh 67, SENP7 block 68 | SENP8 confirm 61 | SENP6 confirm 60 | SENP7 conf 87 | Casp3 select 89 | Luc interf 67
COc1ccc(C(=O)Oc2ccc3c(c2)OCO3)cc1OC	SENP6 inh 57.6, SENP7 block 60.0 (no result: LGR2 antag) | SENP8 confirm inactive | SENP6 confirm inactive | SENP7 conf 80.2 | Casp3 select 65.5 | Luc interf 61.3
COc1ccc(C=Nc2ccc3[nH]ncc3c2)c(O)c1	SENP6 inh 62 | SENP8 confirm inactive | SENP6 confirm inactive | SENP7 conf inactive | Casp3 select inactive | Luc interf inactive
Cc1nc2nc(-c3cccs3)[nH]c2cc1Br	SENP8 block-1 90, SENP6 inh 91, SENP7 block 90 (no result: HSP90 inh, LGR2 antag) | SENP8 confirm 92 | SENP6 confirm 92 | SENP7 conf 99 | Casp3 select 93 | Luc interf inactive
CCCNC(=O)N1CC2(CN(C(=O)CC)C2)c2c(n(C)c3cc(OC)ccc23)[C@@H]1CO	none (no result: HSP90 inh, SENP8 block-1, SENP6 inh, SENP7 block, SENP8 block-2)
O=C(/C=C/c1ccc2c(c1)OCO2)c1ccccn1	SENP8 block-1 72.9, SENP6 inh 75.0, SENP7 block 71.0 | SENP8 confirm 92.1 | SENP6 confirm 89.4 | SENP7 conf 94.7 | Casp3 select 69.3 | Luc interf 67.7
Cc1cccc(-c2cc3c(nn2)-c2ccccc2C3=O)c1	SENP8 block-1 95, SENP6 inh 90, SENP7 block 100 | SENP8 confirm inactive | SENP6 confirm 74 | SENP7 conf 88 | Casp3 select 83 | Luc interf inactive
C[C@H]1CN([C@@H](C)CO)S(=O)(=O)c2ccc(Br)cc2O[C@@H]1CN(C)C(=O)C1CCC1	none (no result: HSP90 inh, SENP8 block-1, SENP6 inh, SENP7 block, SENP8 block-2)
CCc1ccc(NC(=S)Nc2cccc3cnccc23)cc1	SENP8 block-1 83, SENP6 inh 92, SENP7 block 64 | SENP8 confirm inactive | SENP6 confirm inactive | SENP7 conf inactive | Casp3 select inactive | Luc interf inactive
C[C@@H]1CN([C@@H](C)CO)C(=O)c2cc(C3=CCCC3)cnc2O[C@H]1CN(C)C(=O)C1CCOCC1	none (no result: HSP90 inh, SENP8 block-1, SENP6 inh, SENP7 block, SENP8 block-2)
N/C(=N\OC(=O)/C=C/c1ccccc1)c1ccncc1	none (no result: LGR2 antag)
CC(=O)N1N=C(c2ccc(C)cc2)OC1c1ccc(Br)cc1 (stereo not drawn)	none
C[C@H]1CCCCO[C@H](CN(C)C(=O)CCC(F)(F)F)[C@@H](C)CN([C@@H](C)CO)C(=O)c2cc(NS(=O)(=O)c3cn(C)cn3)ccc2O1	none (no result: HSP90 inh, SENP8 block-1, SENP6 inh, SENP7 block, SENP8 block-2)
Cc1ccc(/C(N)=N/OC(=O)c2ccco2)cc1	SENP8 block-1 89, SENP6 inh 73, SENP7 block 95 (no result: LGR2 antag) | SENP8 confirm 76 | SENP6 confirm 95 | SENP7 conf 102 | Casp3 select 91 | Luc interf 68
COc1cccc(-c2ccc(C3[C@@H]4CN(C(=O)C5CCC5)C[C@H]3N4)cc2)c1 (stereo partly drawn)	none (no result: HSP90 inh, SENP8 block-1, SENP6 inh, SENP7 block, SENP8 block-2)
O=C(O/N=C1/CCCc2occc21)c1ccc(F)cc1	SENP8 block-1 83, SENP6 inh 87, SENP7 block 88 | SENP8 confirm inactive | SENP6 confirm 88 | SENP7 conf 79 | Casp3 select 66 | Luc interf inactive
O=c1c2ccccc2nnn1CSc1ccccc1F	SENP8 block-1 61, SENP7 block 68 | SENP8 confirm 78 | SENP6 confirm 77 | SENP7 conf 94 | Casp3 select 84 | Luc interf 79
O=C(CSc1nnnn1-c1ccccc1)N1CCc2ccccc2C1	none (no result: LGR2 antag)
